Growth data for 8 molecules are collected here from PubChem BioAssay (NCI).

About 83,000 compounds went through this panel and 20% of them were active in at least one assay; those are over-represented in the sample as a whole.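 A percent growth of 40 corresponds to 60% growth inhibition; 0 means no net growth; -100 means all cells died. Active threshold: below 10.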 Unmarked numbers belong to inactive results. Active and inactive are the calls of the source.

What all share (experiment): NCI-60 one-dose screen, 48 h (100 = growth as untreated, 0 = no growth, -100 = all killed)
Holding throughout (conditions): 10 µM unless noted

For assay [1], the system named is DU-145 prostate.
The test system of assay [2] is K-562 leukemia.
The subject of assay [3] is MALME-3M melanoma.
For assay [4], the system named is MDA-MB-231 breast.
Assay [5] relates to RXF 393 renal.
In assay [6] the test system is SF-268 CNS.
Assay [7] deals with SF-295 CNS.
Assay [8] deals with SF-539 CNS.
The subject of assay [9] is UACC-257 melanoma.
Assay [10] relates to M14 melanoma.
In assay [11] the test system is HCT-15 colon.
Assay [12] deals with HT29 colon.
The subject of assay [13] is SNB-75 CNS.
Assay [14] has as its system SNB-19 CNS.
Assay [15] relates to U251 CNS.
Assay [16] relates to PC-3 prostate.
Assay [17] has as its system SK-MEL-5 melanoma.
Assay [18] concerns UACC-62 melanoma.
The subject of assay [19] is LOX IMVI melanoma.
Assay [20] concerns SK-MEL-28 melanoma.

Consider `CN1CCN(C(=O)c2ccc(NC(=O)Nc3ccc(-c4nc(N5CCOCC5)c5cccn5n4)cc3)cc2)CC1`, for which the growth is 7.11% (active) in assay [1]; 15.3% in [2]; -37% (active) in [3]; 2.25% (active) in assay [4]; -39.5% (active) in [5]; 4.85% (active) in [6]. The growth is -43.6% (active) in assay [7]; -40.1% (active) in [8]; -21.3% (active) in assay [9]; -22% (active) in assay [10]; 13.2% in assay [11]; 5.74% (active) in assay [12]. Further, the growth in assay [13] is -37.7% (active); in assay [14], 3.27% (active); in [15] it was 3.91% (active); in assay [16], 5.5% (active); in assay [17] it was -61.6% (active); in assay [18], -41.3% (active). The growth was -3.2% (active) in assay [19] and -18.4% (active) in [20].

Consider `COC1=CC(c2ccc[nH]2)=N/C1=C\c1[nH]c(C)c(C(=O)OCc2ccccc2)c1C`, for which the growth in [1] was 12.1%; in assay [2], 2.63% (active); in assay [3], -76.7% (active); in assay [4], -65.1% (active); in [5] it was -18.1% (active); in [6] it was 0.9% (active). Moreover, the growth in assay [7] was -79.3% (active); in assay [8], -63.4% (active); in assay [9] it was -57.5% (active); in assay [10], -73.9% (active); in [11], -35.4% (active); in assay [12] it was -19.4% (active). Also, the growth in assay [13] is -21.4% (active); in [14] it was 18.5%; in assay [15], -47% (active); in [16], 10.4%; in assay [17] it was -99.5% (active); in assay [18] it was -52.6% (active). Also, the growth is -90.6% (active) in [19] and -59.4% (active) in assay [20].

Take `Brc1ccc2[nH]cc(-c3nonc3-c3c[nH]c4ccccc34)c2c1`: the growth in assay [1] was 44.6%; in assay [2] it was 10.4%; in [3], 56.8%; in assay [4] it was 11.6%; in assay [5], 77.6%; in assay [6], 44.9%. Also, the growth in assay [7] is 33.3%; in assay [8], 59.9%; in assay [9] it was 56.9%; in assay [10] it was 24.7%; in assay [11] it was 19.5%; in [12], 11.2%. The growth in [13] was 46.5%; in assay [14] it was 63.8%; in [15], 43.3%; in [16] it was 35.2%; in assay [17] it was 59.7%; in assay [18], 39.2%. The growth in assay [19] was 2.2% (active); in assay [20] it was 77.6%.

Consider `CC(C)(C)n1cc(-c2ccnc(NCCNS(=O)(=O)c3cccc(F)c3)c2)c(-c2ccccc2)n1`, for which the growth in assay [1] is 96.1%; in assay [2] it was 44.2%; in assay [3], 107%; in [4], 87%; in assay [5] it was 96.8%; in assay [6], 97.7%. Besides, the growth was 76.8% in [7]; 88.1% in [8]; 98.9% in assay [9]; 94.8% in assay [10]; 62.5% in assay [11]; 41.4% in assay [12]. The growth in [13] is 85.2%; in assay [14] it was 89.3%; in assay [15], 67.5%; in [16], 80.3%; in assay [17] it was 72.3%; in assay [18], 81.7%. Further, the growth in assay [19] is 85.1%; in assay [20], 102%.

On to `O=C(Nn1c2c(sc1=Nc1ccccc1)C(=O)c1ccccc1C2=O)c1cc2ccc1CCc1ccc(cc1)CC2`, for which the growth in assay [1] was 71.7%; in assay [2], 77.8%; in [3] it was -69.3% (active); in [4] it was 40%; in assay [5] it was 70.7%; in [6] it was 67.7%. The growth in assay [7] is 87.8%; in [8] it was 92.6%; in [9] it was 62.4%; in assay [10], 4.14% (active); in assay [11], 51.3%; in assay [12], 91.8%. Moreover, the growth was 36.3% in assay [13]; 60.7% in [14]; 82.6% in [15]; 66.3% in assay [16]; 39.7% in assay [17]; 70.8% in assay [18]. Further, the growth is 62.2% in assay [19] and 92.4% in assay [20].

Take `CCOC(=O)CNP(=O)(OC[C@@H](Cc1ccccc1)NC(=O)c1cc2ccccc2s1)Oc1ccccc1` (stereo not given in full): the growth in assay [1] was 88.8%; in [2] it was 19.4%; in assay [3], 69.3%; in [4], 77%; in assay [5] it was 84.4%; in assay [6], 85.6%. Further, the growth in assay [7] was 88.5%; in assay [8] it was 78.9%; in assay [9], 81.2%; in [10], 59.6%; in assay [11], 43.5%; in assay [12], 57.2%. Further, the growth in assay [13] was 35.2%; in assay [14], 87.7%; in assay [15] it was 66.5%; in assay [16], 85.5%; in [17] it was 88.2%; in assay [18], 71.4%. In addition, the growth is 76.2% in assay [19] and 77% in assay [20].

Regarding `Cc1cc(=O)[nH]c2c(C#N)cnn12`, the growth is 104% in [1]; 103% in [2]; 98.9% in assay [3]; 104% in assay [4]; 110% in assay [5]; 99.9% in [6]. The growth in assay [7] is 101%; in assay [8], 101%; in [9] it was 96.7%; in [10], 105%; in assay [11] it was 107%; in assay [12] it was 104%. The growth in assay [13] is 100%; in [14] it was 98.1%; in assay [15], 102%; in assay [16], 107%; in assay [17] it was 99.4%; in assay [18], 90.7%. The growth in assay [19] is 101%; in assay [20], 105%.

Consider `C#CCOc1ccc2ncnc(Nc3cccc(NC(=O)C=C)c3)c2c1`, for which the growth was 54% in assay [1]; 70.6% in [2]; 73.9% in [3]; 58.1% in assay [4]; 6.44% (active) in assay [5]; 55.9% in [6]. Also, the growth was 91.6% in [7]; 59.2% in assay [8]; 69.5% in assay [9]; 62.8% in assay [10]; 71.1% in assay [11]; 42.7% in assay [12]. In addition, the growth in assay [13] is 60.5%; in assay [14], 73.9%; in [15], 73.1%; in assay [16], 82.2%; in [17], 77.5%; in assay [18], 64.1%. Also, the results for the growth in assay [19] and in assay [20] were 62.5% and 86.3%, respectively.
